Assay [1] can be described thus: growth inhibition of DIPG glioma cells, dose response, cell-based, SU-DIPG-XVII, MIPE5.0, CellTiter-Glo, qHTS (AID 1347060).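 As to AC50: cells exposed to compound for 48 hours before viability readout.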 The note with it: SU-DIPG-XVII viability, CellTiter-Glo ATP luminescence.
Assay [2] can be described thus: growth inhibition of DIPG glioma cells, dose response, cell-based, SU-DIPG-XIII, MIPE5.0, CellTiter-Glo, qHTS (AID 1347064; cut-off not given, nearly all actives have AC50 up to about 23 µM;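 as to AC50: cells exposed to compound for 48 hours before the viability read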). The note with it: SU-DIPG-XIII viability, CellTiter-Glo ATP luminescence.
A short description of assay [3]: viability loss in pontine glioma line – cell-based, SU-DIPG-XXV, MIPE5.0, CellTiter-Glo, qHTS, dose response (AID 1347065).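 Also: cells exposed to compound for 48 hours before ATP readout.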 The note with it: CellTiter-Glo ATP luminescence.
Assay [4] can be described thus: JHH-DIPG-1 glioma cell viability, MIPE5.0 library, CellTiter-Glo luminescence, qHTS (AID 1347067).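 Also: cells exposed to compound for 48 hours before readout.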 Particulars: JHH-DIPG-1 glioma viability, CellTiter-Glo ATP luminescence.
A short description of assay [5]: SU-DIPG-XXV glioma cell viability, MIPE5.0 library, qHTS (AID 1347068; cut-off not given, nearly all actives have IC50 up to about 30 µM;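 as to IC50: cells exposed to compound for 48 hours before viability readout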).
Assay [6] is described as follows: survival rescue of mitochondrial mutant cells in low glucose, primary screen, MELAS cybrids, Rieske KO mouse fibroblasts, CellTiter-Glo (AID 1508586;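 active = mean z-score across replicates of 1.96 or higher in either the MELAS or the Rieske mutant cell line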;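 also: z relative to plate mean and SD of compound and empty wells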).
Assay [7] in a line: sensitizers of A549 cells to miR-34 induction, primary screen, imaging, A549 dox-inducible miR-34, nuclei and caspase counts (AID 1347080;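 active = compounds whose cell count with miR-34 switched on is under 0.7 times the count with it off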). The note with it: A549 miR-34 inducible, Hoechst nuclei count, 48 h.
Assay [8] is described as follows: LFS_MB_P medulloblastoma growth inhibition, cell-based, chromothripsis tumors, cisplatin or BGB combos (AID 1671449; in the data active = inhibition above about 80%;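 also: cells exposed for 96 hours; 0% = vehicle DMSO and 100% = killing by high DMSO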). Particulars: LFS_MB_P medulloblastoma cells.
Assay [9] in a line: HDN33 neuroblastoma growth inhibition, cell-based, chromothripsis tumors, cisplatin or BGB combos (AID 1671450; in the data active = inhibition above about 80%;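 also: cells exposed to compound for four days; 0% = vehicle DMSO and 100% = cell killing by high DMSO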). The note with it: HDN33 neuroblastoma cells, stronger effect = higher value.
A short description of assay [10]: ICB984 medulloblastoma cell growth inhibition, synergistic combos for chromothripsis tumors, cisplatin or BGB combos (AID 1671451; call rule not given here;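 also: cells exposed for 96 hours before readout; 0% = vehicle DMSO and 100% = killing by high DMSO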). The note with it: ICB984 medulloblastoma cells, drug combinations, stronger effect = higher value.
The nature of assay [11]: LFS_MB_1R medulloblastoma cell growth inhibition, synergistic combos for chromothripsis tumors, cisplatin or BGB combos (AID 1671452; in the data active = inhibition above about 80%;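 also: cells exposed for 96 hours before readout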). Particulars: LFS_MB_1R medulloblastoma cells, stronger effect = higher value.
Assay [12] is described as follows: HTB85 osteosarcoma cell growth inhibition, synergistic combos for chromothripsis tumors, BGB or cisplatin IC20 combos (AID 1671453; in the data active = inhibition above about 80%;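 also: cells exposed for 96 hours before readout; 0% = vehicle DMSO and 100% = high DMSO killing control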). The note with it: HTB85 osteosarcoma cells, drug combinations, stronger effect = higher value.
The nature of assay [13]: CRL2098 osteosarcoma cell growth inhibition, synergistic combos for chromothripsis tumors, BGB or cisplatin IC20 combos (AID 1671454; in the data active = inhibition above about 80%;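 also: cells exposed for 96 h before readout; 0% = vehicle DMSO and 100% = killing by high DMSO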). Particulars: CRL2098 osteosarcoma cells, drug combinations, stronger effect = higher value.
A short description of assay [14]: HD-MB03 medulloblastoma cell growth inhibition, synergistic combos for chromothripsis tumors, BGB or cisplatin IC20 combos (AID 1671455; in the data active = inhibition above about 83%;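 also: 0% = vehicle DMSO and 100% = high DMSO as cytotoxic control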). Particulars: HD-MB03 medulloblastoma cells, stronger effect = higher value.
Assay [15] is described as follows: UWB1.289 ovarian carcinoma cell growth inhibition, synergistic combos for chromothripsis tumors, BGB or cisplatin combos (AID 1671456; in the data active = inhibition above about 80%;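 also: cells exposed to compound for four days; 0% = vehicle DMSO and 100% = killing by high DMSO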). Particulars: UWB1.289 ovarian carcinoma cells, stronger effect = higher value.
Assay [16] can be described thus: MDA-MB-436 breast carcinoma cell growth inhibition, synergistic combos for chromothripsis tumors, BGB or cisplatin combos (AID 1671458; call rule not given here;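 also: cells exposed for 96 hours; 0% = vehicle DMSO and 100% = killing by high DMSO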). The note with it: MDA-MB-436 breast carcinoma growth inhibition, drug combinations, stronger effect = higher value.
Assay [17] is described as follows: growth inhibition of BT084 medulloblastoma cells, cell-based, ICGC_MB145, cisplatin and BGB IC40 combos (AID 1671461; in the data active = inhibition above about 80%;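 also: cells exposed to drugs for 96 hours; 0% = vehicle DMSO and 100% = high DMSO full killing control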). The note with it: drug combinations, stronger effect = higher value.
Assay [18] can be described thus: growth inhibition of RCMB18 medulloblastoma cells, cell-based, cisplatin and BGB IC40 combos (AID 1671462; in the data active = inhibition above about 80%;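 also: cells exposed to compound for four days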). Particulars: stronger effect = higher value.
The nature of assay [19]: growth inhibition of CRL1545 osteosarcoma cells, cell-based, cisplatin and BGB IC20 combos (AID 1671464; in the data active = inhibition above about 80%;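 also: cells exposed to compound for 96 hours before readout; 0% = vehicle DMSO and 100% = high DMSO killing control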). The note with it: stronger effect = higher value.
The mark [20] stands for this setting: MELAS cybrid survival, CellTiter-Glo 48 h, stronger effect = higher value.
The mark [21] stands for this setting: Rieske KO mouse fibroblast survival, CellTiter-Glo 72 h.
Setting [22] is: stronger effect = lower value, cell number ratio, induced over uninduced.
The mark [23] stands for this setting: measured here: relative caspase fold change +Dox/-Dox.
[24] abbreviates: measured here: total cells with miR-34 induction, stronger effect = lower value.
Setting [25] is: measured here: total cells without miR-34 induction.
Setting [26] is: measured here: combination with BGB IC40, at 0.05 µM.
The mark [27] stands for this setting: measured here: with BGB IC20 combination, at 0.5 µM.
[28] abbreviates: measured here: with cisplatin IC20 combination, at 0.5 µM.
The mark [29] stands for this setting: measured here: combination with cisplatin, at 0.5 µM.

Inconclusive results are not listed. Activity calls are given as the source filed them. Unless noted, the limit is not given here; nearly all actives have AC50 up to about 26 µM.

Consider `CC(C)C(=O)OCC(=O)[C@@]12O[C@H](C3CCCCC3)O[C@@H]1C[C@H]1[C@@H]3CCC4=CC(=O)C=C[C@]4(C)[C@H]3[C@@H](O)C[C@@]12C`, for which the AC50 was 13.2 µM (active) in [1], 13.2 µM (active) in assay [2], 8.33 µM (active) in [3] and 2.95 µM (active) in assay [4]. For the same compound, the IC50 in assay [5] is 14.8 µM (active). The results for the z-score in assay [6] (setting [20]) and in assay [6] (setting [21]) were -0.376 (inactive) and 1.73, respectively.
For the compound `C=CC(=O)Nc1cccc(Nc2nc(Nc3ccc(N4CCN(C(C)=O)CC4)cc3OC)ncc2C(F)(F)F)c1`, the AC50 in assay [1] was 1.48 µM (active); in assay [2], 1.66 µM (active); in assay [3] it was 0.742 µM (active); in [4] it was 1.86 µM (active). For the same compound, the IC50 in [5] is 1.32 µM (active). Also, the fold change is 0.925 (inactive) in assay [7] (setting [22]) and 0.348 in assay [7] (setting [23]). The cell count in [7] (setting [24]) stood at 2040; in assay [7] (setting [25]) it was 2210. Further, the z-score in [6] (setting [20]) was -0.595 (inactive); in assay [6] (setting [21]) it was 1.83.
Regarding `C=CC(=O)Nc1cccc(Nc2nc(Nc3ccc(OCCOC)cc3)ncc2F)c1`, the AC50 was 2.35 µM (active) in assay [1], 1.66 µM (active) in assay [2], 2.09 µM (active) in assay [3] and 3.72 µM (active) in assay [4]. Also, the IC50 in [5] was 3.32 µM (active). In addition, the fold change in [7] (setting [22]) was 0.943 (inactive); in [7] (setting [23]), 0.349. In addition, the cell count in assay [7] (setting [24]) came to 1800; in [7] (setting [25]), 1910. In addition, the z-score is 2.91 (active) in assay [6] (setting [20]) and -0.365 in [6] (setting [21]).
As to `N=C1CCCN1Cc1[nH]c(=O)[nH]c(=O)c1Cl`, the result in assay [1], in assay [2], in assay [3], in assay [4] and in [5] was inactive. In addition, the inhibition was -20% (inactive) in assay [8] (at 0.5 µM, stronger effect = higher value); 7.99% in assay [8] (measured here: combination with BGB IC20, at 0.005 µM); -21.4% in [8] (measured here: combination with BGB IC40, at 0.005 µM); -6.35% in assay [8] (setting [26]); -51.5% in [8] (measured here: combination with cisplatin, at 0.5 µM, stronger effect = higher value); 0.237% in [8] (measured here: combination with cisplatin, at 5 µM, stronger effect = higher value). Further, the inhibition in assay [9] (BGB combo, at 5 µM) is -2.48%; in assay [9] (at 0.5 µM) it was 2.44% (inactive); in assay [9] (cisplatin combo, at 5 µM), 22.1%; in assay [9] (setting [27]) it was 3.45%; in assay [9] (setting [28]), 3.39%; in [9] (single agent, at 5 µM), -10.2%. In addition, the inhibition in assay [10] (BGB IC20 combo, at 0.005 µM) was 12.8%; in assay [10] (BGB IC40 combo, at 0.005 µM), -11.6%; in assay [10] (BGB IC40 combo, at 0.05 µM), -8.96%; in assay [10] (at 0.5 µM) it was -1.56% (inactive); in [10] (cisplatin combo, at 0.05 µM), -12%; in [10] (cisplatin combo, at 0.5 µM), 11.2%. The inhibition was -26.7% in assay [10] (cisplatin combo, at 5 µM); -22.7% in assay [10] (measured here: 5 uM single agent, at 5 µM); -12.8% (inactive) in assay [11] (at 0.5 µM); 8.6% in [11] (setting [26]); -12.6% in [11] (setting [29]); -5.77% in assay [11] (measured here: combination with cisplatin, at 5 µM). For the same compound, the inhibition in [12] (at 0.5 µM) is 8.24% (inactive); in assay [12] (measured here: with BGB IC20, at 0.5 µM) it was 11.6%; in [12] (measured here: with BGB IC20, at 5 µM), 59.6%; in assay [12] (measured here: with cisplatin IC20, at 0.5 µM), -6.26%; in assay [12] (measured here: with cisplatin IC20, at 5 µM), -29%; in [12] (single agent, at 5 µM), -1.22%. In addition, the inhibition was 2.27% (inactive) in [13] (at 0.5 µM); 3.71% in assay [13] (measured here: combination with BGB at IC20, at 0.5 µM); 0.594% in assay [13] (measured here: combination with cisplatin at IC20, at 0.5 µM); -9.24% (inactive) in assay [14] (at 0.5 µM); -10.8% in assay [14] (measured here: combo with BGB at IC20, at 0.5 µM); -6.6% in [14] (measured here: combo with cisplatin at IC20, at 0.5 µM). Moreover, the inhibition in [15] (at 0.5 µM) is 19.4% (inactive); in assay [15] (measured here: inhibition with BGB combination, at 0.05 µM), -16.6%; in [15] (measured here: inhibition with cisplatin combination, at 0.05 µM), -2.8%; in assay [16] (at 0.5 µM) it was -5.08% (inactive); in [16] (measured here: BGB combination, at 0.5 µM), 3%; in assay [16] (measured here: BGB combination, at 5 µM), -6.4%. In addition, the inhibition was -14.7% in assay [16] (measured here: cisplatin combination, at 0.5 µM); -27% in assay [16] (measured here: cisplatin combination, at 5 µM); -23.1% (inactive) in assay [17] (at 0.5 µM); -17.8% in assay [17] (cisplatin combination, at 0.5 µM); -5.35% in assay [17] (cisplatin combination, at 5 µM); -15.9% in assay [17] (measured here: BGB IC40 combination 0.05 uM, at 0.05 µM). Moreover, the inhibition in assay [17] (single agent, at 5 µM) was -9.51%; in assay [18] (at 0.5 µM), 3.14% (inactive); in assay [18] (cisplatin combo, at 5 µM), -11.8%; in assay [18] (measured here: BGB IC40 combination, at 0.05 µM), 22%; in [18] (setting [29]), 1.1%; in assay [18] (single agent, at 5 µM), -5.54%. The inhibition in assay [19] (at 0.5 µM) is 26.4% (inactive); in [19] (setting [27]) it was 22.4%; in [19] (setting [28]) it was 26.7%; in [19] (single agent, at 0.05 µM), 12.9%; in assay [19] (single agent, at 5 µM), 25.1%.

The values are drawn from PubChem BioAssay.
